In PubChem BioAssay AID1347416 (National Center for Advancing Translational Sciences (NCATS), 2020):
The whole screen tested about 4,100 compounds, of which about 1,600 (39%) were called active. Another 25% or so got no clear call; they are omitted. The call rests on the fitted dose curve; in most records, active means well fitted inhibition curve with a large enough effect; inconclusive means small, poorly fitted or top-dose-only effect; inactive means no such curve, though single readings can be large or run the other way. Some of the results follow.

Test: qHTS Validation assay for Inhibitors of Plasmodium falciparum Dd2 growth in vitro; further: nearly all actives have a fitted effect of over 70% in size
Details: P. falciparum Dd2 in RBCs, SYBR Green growth, 72 h; series mostly up to 28.7 µM; activity change, negative = inhibition: at the top concentration
Method in brief: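 P. falciparum Dd2-infected red blood cells (2.5% hematocrit, 0.3% parasitemia) grown 72 h at 37 °C under 5% O2 with compounds in a titration, 29 uM to 0.5 nM final. Growth read as SYBR Green-1 fluorescence after ~16 h lysis; artesunate 300 nM as positive control.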
On the % scale 0 is the no-effect control and ±100 the full control effect; potency means the concentration at half of the fitted maximal effect.

| SMILES | activity change, negative = inhibition | Potency |
| --- | --- | --- |
| Oc1cc(NCc2ccccc2)cc2cccnc12 | – | 2.99 µM (active) |
| CCCNCC(O)COc1ccccc1C(=O)CCc1ccccc1 (configuration not stated) | – | 0.842 µM (active) |
| CCOc1cc(C2NC(=O)c3c(sc4c3CCN(C)C4)N2)ccc1OC(=O)c1ccccc1Cl (configuration not stated) | 28.3% (inactive) | – |
| Cc1cc(C)c2nc(N3CCC(C(=O)N4CCCC4)CC3)sc2c1 | 15.7% (inactive) | – |
| OC(CNCc1cccc(Cl)c1)c1ccccc1 (configuration not stated) | – | 4.73 µM (active) |
| CC1CCc2cc(F)ccc2N1C(=O)CSc1nnc2c(n1)[nH]c1ccc(F)cc12 (configuration not stated) | – | 8.41 µM (active) |
| O=C(c1cnn2c(C(F)F)cc(-c3ccccc3)nc12)N1CCCCC1c1cccnc1 (configuration not stated) | – | 8.41 µM (active) |
| O=C(Nc1ccc(C2=NCCN2)cc1)c1ccc(C(=O)Nc2ccc(C3=NCCN3)cc2)c([N+](=O)[O-])c1 | – | 0.237 µM (active) |
| CC(C)(Oc1nn(CCOc2ccccc2)c2ccccc12)C(=O)NCc1cnccn1 | -20.1% [at 43.1 µM] (inactive) | – |
| Cc1cc(CN2CCC(CO)(Cc3ccccc3Cl)CC2)cc(C)c1O | – | 16.8 µM (active) |
| COc1ccccc1C1CC(c2ccccc2)=NN1C(=O)c1ccccc1 (configuration not stated) | – | 2.37 µM (active) |
| O=C(CCn1c(=O)c2cccn2c2cccnc21)NCc1cccc(Br)c1 | -0.311% (inactive) | – |
| Cc1cc(NC2C3CC4CC(C3)CC2C4)n2nnnc2n1 (configuration not stated) | -20.8% (inactive) | – |
| COc1cc(NC(=O)CSc2nc(-c3ccc(C(C)C)cc3)no2)cc(OC)c1 | – | 0.842 µM (active) |
| CN(C)C[C@@H]1CN(Cc2ccccc2)C[C@H]1NC(=O)c1ccncn1 | -1.84% (inactive) | – |
| O=C(Nc1ccc(C2=NCCN2)cc1)c1ccc(C(=O)Nc2ccc(C3=NCCN3)cc2)c(Cl)c1 | – | 0.473 µM (active) |
| CCCCC(=O)NC(c1ccc(C(C)C)cc1)c1ccc2cccnc2c1O (configuration not stated) | – | 7.5 µM (active) |
| Cn1cccc1CN1C[C@@H](COc2ccncc2)[C@H](c2ccccn2)C1 | – | 13.3 µM (active) |
| CCN1CCN(c2cc(C)c3cc(NC(=O)c4cc(OC)cc(OC)c4)ccc3n2)CC1 | – | 3.35 µM (active) |
| c1ccc2c(c1)CNC1(CCN(Cc3cccc4ccccc34)CC1)CO2 | – | 7.5 µM (active) |
| CN(C)c1cccc(Nc2cc3c(cn2)CN(Cc2ccccc2)CCN3)c1 | – | 13.7 µM (active) |
| NC(Cc1ccccc1)C(=O)N1CCC2(CC1)CN(C(=O)c1ccc(Cl)cc1)CCO2 (configuration not stated) | – | 0.842 µM (active) |
| Cn1c(=O)c2nc(SCC(=O)Nc3ccc(Cl)c(Cl)c3)n(C)c2n(C)c1=O | 26.8% (inactive) | – |
| O=C1CC(c2ccccc2)N(Cc2ccncc2)CCCN(C(=O)Nc2ccccc2F)CCN1 (configuration not stated) | – | 1.68 µM (active) |
| COc1ccc2c(c1)CCN=C2C[C@H]1CN(C(=O)NC(C)C)CC[C@H]1CC(=O)O | 40.3% [at 43.1 µM] (inactive) | – |

| SMILES | activity change, negative = inhibition | Potency |
| --- | --- | --- |
| COc1ccc(S(=O)(=O)N2CCc3cc(OC)c(OC)cc3C2)cc1 | 22.2% (inactive) | – |
| Cc1ccccc1Nc1cc(C)c2c(O)cccc2n1 | – | 5.31 µM (active) |
| CN(C)c1nc2c(c(=O)[nH]1)CCN(Cc1ccc(Br)cc1)CC2 | – | 13.3 µM (active) |
| CC(=O)Nc1ccc(CN2CC(Oc3ccc(F)c(C)c3)C2)cc1 | -23.8% [at 43.1 µM] (inactive) | – |
| COc1ccccc1C(=O)N1CCCN(c2nnc3cccc(C)n23)CC1 | 9.24% (inactive) | – |
| COc1ccccc1CNS(=O)(=O)c1ccc2c(c1)CC(=O)N2C | -10.4% (inactive) | – |
| Cc1cc(C)cc(N2C(N)=NC(N)=NC2c2cccc(Cl)c2)c1 (configuration not stated) | -28.9% (inactive) | – |
| Cc1noc(C)c1-c1cc2cc(CN(C)C)oc2c(Nc2cccnc2)n1 | – | 12.2 µM (active) |
| CCOCCOC1CCN(S(=O)(=O)c2c(C)noc2C)CC1 | 11.4% (inactive) | – |
| COc1ccc(CNC(=O)C2CCN(c3nc(-c4ccccc4)nc4c3CCC4)CC2)cc1 | – | 7.5 µM (active) |
| Cc1nc(CN2C(=O)OC3(CCN(C(=O)c4ccc(Oc5ccccc5)cc4)CC3)C2(C)c2ccccc2)cs1 (configuration not stated) | – | 13.3 µM (active) |
| O=C(Nc1ccc2oc(-c3cccc(F)c3)nc2c1)c1ccc2ccccc2c1 | 39.4% (inactive) | – |
| O=C(N[C@H](c1ccccn1)C1CC(O)C1)c1cc(=O)n(-c2ccccc2)[nH]1 (some centres not stated) | – | 9.44 µM (active) |
| COc1ccc(-c2noc(CCCC(=O)N3CCCC3c3nc(C4CCOCC4)no3)n2)cc1OC (configuration not stated) | -2.3% (inactive) | – |
| COc1nccnc1NC1CCN(C(=O)Cc2ccccc2)CC1 | 20.1% (inactive) | – |
| CC(C)CNC(=O)c1ccc2c(c1)NC(C)(CNc1ccccc1)CO2 (configuration not stated) | 12.1% [at 43.1 µM] (inactive) | – |
| O=C(Nc1ccc2c(N3CCOCC3)ncnc2c1)c1cccc(Br)c1 | – | 4.22 µM (active) |
| Cc1ccc(-n2cc(CNCCc3ncc(C)[nH]3)c(-c3ccc(F)cc3)n2)cc1 | – | 15 µM (active) |
| COc1ccc(C(=O)N2CCc3ccc(C(=O)NCc4ccccn4)cc32)cc1 | -8.95% (inactive) | – |
| CCc1noc(-c2cccn3c(CNC(=O)Cc4ccc(Cl)cc4)nnc23)n1 | -12.7% (inactive) | – |
| Cn1nc(C(F)(F)F)c(-c2cccc(C(F)(F)F)c2)c1NC(=O)Nc1ccc(F)cc1 | – | 2.37 µM (active) |
| Cn1c(=O)oc2cc(S(=O)(=O)CCC(=O)N3CCN(c4ccccc4F)CC3)ccc21 | 37.6% (inactive) | – |
| Cc1cccnc1Nc1nc(-c2ccccn2)cs1 | – | 0.473 µM (active) |
| CCn1cc(CN2CCC(N3CC(OCC4CC4)C34CCCCC4)CC2)cn1 (configuration not stated) | – | 8.41 µM (active) |
| Cc1ccc(S(=O)(=O)NC[C@H]2O[C@H](Cc3cc(-c4cccc(O)c4)on3)CC[C@@H]2O)cc1 | -18.8% (inactive) | – |

| SMILES | activity change, negative = inhibition | Potency |
| --- | --- | --- |
| O=C(Nc1ccc(S(=O)(=O)NC2=NCCCCC2)cc1)c1ccco1 | 32.7% (inactive) | – |
| Cc1cnc(C2CCC2)n1C1CCCN(C(=O)CCCc2ccccc2)C1 (configuration not stated) | – | 15 µM (active) |
| O=C(COc1ccc(-c2nnc3n2CCCC3)cc1)Nc1cccc(Br)c1 | -17.9% (inactive) | – |
| COc1ccc(C(=O)N2CCCn3cc(-c4ccccc4F)nc32)cn1 | 19.7% (inactive) | – |
| CC(C)(C)CC(=O)N1CCC(N2C(=O)CCC2C(=O)NCc2ccccc2)CC1 (configuration not stated) | 12.3% (inactive) | – |
| O=C(Oc1c(CN2CCOCC2)cc(Cl)c2cccnc12)c1ccccc1Br | – | 7.5 µM (active) |
| Cn1nc(C(F)(F)F)c(Cl)c1C(=O)N[C@@H]1CCNC[C@H]1O | 48% (inactive) | – |
| CCOc1ccc(C2=C(C(C)=O)Sc3nnc(C)n3N2C(C)=O)cc1 | – | 5.31 µM (active) |
| O=C1Cc2c(-c3ccc(Oc4ccccc4)cc3)n[nH]c2CN1Cc1ccccc1F | -12.3% [at 43.1 µM] (inactive) | – |
| CCN1CCN(c2cc(C)c3cc(NC(=O)c4cccc(Cl)c4)ccc3n2)CC1 | – | 4.73 µM (active) |
| COc1ccc(/C=C\c2onc(C)c2S(=O)(=O)N2CCC(C(=O)Nc3ccc(C)cc3C)CC2)cc1 | – | 0.842 µM (active) |
| CN(C)CCCNc1ccc(-c2cc(Nc3cccc(Cl)c3)ncn2)cn1 | – | 9.44 µM (active) |
| CCOc1ccc(-c2cn3c(n2)sc2cc(C(=O)NC(C)C45CC6CC(CC(C6)C4)C5)ccc23)cc1 (configuration not stated) | – | 5.96 µM (active) |
| Cc1cccn2c(=O)c3cc(C(=O)NC4CCCC4)c(=N)n(CCc4ccccc4)c3nc12 | – | 1.88 µM (active) |
| CCOc1ccc(S(=O)(=O)Nc2ccc3oc4c(c3c2)CC(C)CC4)cc1 (configuration not stated) | 27.2% (inactive) | – |
| CCCCCC(O)(c1ccc(OC)cc1)C(CN1CCOCC1)c1ccccc1 (configuration not stated) | – | 2.11 µM (active) |
| COc1ccc(-c2cn(CCc3c[nH]c4ccccc34)nn2)cc1 | 15% (inactive) | – |
| O=C(Nc1ccc(CN2CCOCC2)cc1)c1ccc(-c2ccc(Br)cc2)o1 | 94.7% (inactive) | – |
| CCOc1ccc(CCNC(=O)Nc2ccccc2)cc1OCC | – | 5.31 µM (active) |
| COc1ccccc1N1CCN(C(=O)CSc2nc(-c3ccc(C(C)C)cc3)no2)CC1 | – | 0.376 µM (active) |
| Cc1nccn1CC(O)Cn1c2ccccc2c2ccccc21 (configuration not stated) | – | 8.41 µM (active) |
| CC(C)C[C@H]1NC(=O)[C@@H]2C[C@@H](NC(=O)CS(=O)(=O)c3ccccc3)CCN2C1=O | 48.1% [at 43.1 µM] (inactive) | – |
| CCCCn1c2c(c(=N)c3c1CCC3)CCC2 | – | 8.41 µM (active) |
| COc1ccc(Nc2cc(C)c3cc(NC(=O)c4cc(OC)cc(OC)c4)ccc3n2)cc1 | – | 0.75 µM (active) |
| COc1cc(SC)ccc1C(=O)Nc1nc2ccccc2[nH]1 | -19.7% (inactive) | – |

| SMILES | activity change, negative = inhibition | Potency |
| --- | --- | --- |
| Cc1nonc1CC(=O)N1CCCC(CNS(=O)(=O)c2cccs2)C1 (configuration not stated) | 47.9% (inactive) | – |
| CCOC(=O)c1c(NC(=O)COc2ccc(F)cc2)sc2c1CCC(C)C2 (configuration not stated) | 21.2% (inactive) | – |
| COc1ccc(C2C=C(c3ccc(Cl)cc3)Nc3nc(-c4ccc(Cl)cc4)nn32)cc1 (configuration not stated) | – | 0.237 µM (active) |
| CCOc1ccc(CNC(=O)CN2N=C(c3ccccc3)CCC2=O)cc1OC | -2.34% (inactive) | – |
| O=C(c1cccs1)c1cn(CCOc2ccc(Cl)cc2)c2ccccc12 | – | 5.96 µM (active) |
| CCCc1cc(=O)oc2cc(C)cc(OCC(=O)Nc3ccccn3)c12 | – | 2.11 µM (active) |
| Cc1cc(-c2ccc(S(=O)(=O)Nc3cc(Cl)ccc3C)s2)on1 | 7.99% (inactive) | – |
| COc1cccc(CNc2ccc3c(c2)nc(C)n3C)c1OC | 33.3% (inactive) | – |
| CCC(C)NC(=O)c1cc2c(Cl)nc3ccc(C)cc3c2s1 (configuration not stated) | -5.46% (inactive) | – |
| CN1c2cc(C(=O)NCc3nc4ccccc4n3C)ccc2C(=O)N2CCCCCC21 (configuration not stated) | -15.9% (inactive) | – |
| COc1ccc2c(c1)C1(Nc3ccccc3-c3nc4ccccc4n31)C(=O)N2 (configuration not stated) | – | 0.596 µM (active) |
| CC(C)(C)C1CCC2(CC1)NC(=O)N(CC(=O)NC1CCCCC1)C2=O (configuration not stated) | 7.63% (inactive) | – |
| CCOC(=O)c1c(C)n(-c2ccc(F)cc2)c2ccc(O)cc12 | – | 6.68 µM (active) |
| CC1(C)Cc2ccccc2C2=NNC(=O)C2=N1 | – | 3.35 µM (active) |
| O=C1CC(c2ccccc2)N(C(=O)CNC(=O)c2[nH]nc3c2CCc2ccccc2-3)CCCCCCN1 (configuration not stated) | – | 2.99 µM (active) |
| O=C([C@@H]1C[C@H](Oc2cccnc2)CN1C(=O)NCCc1ccccc1)N1CCOCC1 | 22.2% (inactive) | – |
| Cc1ccc(C(=O)N2CCCn3cc(-c4cccc(C#N)c4)nc32)cc1 | -7.37% (inactive) | – |
| O=C(NNc1nc(-c2ccc(Br)cc2)cs1)c1ccco1 | – | 5.31 µM (active) |
| Cc1ccc(NC(=O)c2c(C)oc3ccc(O)c(CN4CCCCCC4)c23)c(C)c1 | – | 4.73 µM (active) |
| CCN(CC)CCNC(=O)c1ccc(NC(=O)c2cn(-c3ccc(F)cc3)nc2-c2cccc(OC)c2)cc1 | – | 9.44 µM (active) |
| Cc1ccsc1CN1CC(Oc2ccccc2C(=O)NC2CC2)C1 | -24.7% (inactive) | – |
| Cc1nc([C@@H]2CN(C(=O)c3nccc4ccccc34)C[C@H]2C(N)=O)n[nH]1 | 5.68% (inactive) | – |
